Compounds without any hit were thinned out: in the full panel of roughly 79,000, 15% have a hit. A number with no mark means an inactive call. Active and inactive are the calls of the source. No stated cut-off is given here; in the data, active means growth inhibition above about 70%; inactive means the rest.
Assays:
[1] = NCI Yeast Anticancer Drug Screen. Data for the rad50 strain (AID 155);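 further: 0% = growth of vehicle-only cultures of the same strain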; details: S. cerevisiae rad50 strain growth inhibition, active compounds read high
Outline: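 DNA repair mutant yeast, compound exposure, growth read-out; inhibition is taken relative to vehicle.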

[2] = NCI Yeast Anticancer Drug Screen. Data for the mec2-1 strain (AID 157); details: S. cerevisiae mec2-1 strain, active compounds read high
Outline: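 mec2-1 yeast strain, carrying an alteration in DNA damage repair or cell cycle control, was exposed to compounds; growth inhibition was measured relative to vehicle-treated controls.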

[3] = NCI Yeast Anticancer Drug Screen. Data for the sgs1 mgt1 strain (AID 161);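 further: 0% = growth of cultures given vehicle only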; details: S. cerevisiae sgs1 mgt1 strain, active compounds read high
Outline: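 Yeast cells carrying a defined DNA-repair defect were exposed to test compounds. Growth inhibition was measured relative to vehicle-treated controls.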

[4] = NCI Yeast Anticancer Drug Screen. Data for the cln2 rad14 strain (AID 165);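 further: 0% = growth equal to vehicle treated cultures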; details: S. cerevisiae cln2 rad14 strain, active compounds read high
Outline: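 Yeast carrying cln2 and rad14 alterations (cell cycle control and DNA damage repair) were exposed to compounds. Growth inhibition was measured against vehicle-treated controls.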

[5] = NCI Yeast Anticancer Drug Screen. Data for the bub3 strain (AID 167); details: S. cerevisiae bub3 mutant strain, active compounds read high
Outline: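 In this screen, a yeast mutant lacking normal mitotic checkpoint function is challenged with compound. Relative growth versus vehicle gives the inhibition value.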

[6] = NCI Yeast Anticancer Drug Screen. Data for the mlh1 rad18 strain (AID 175); details: S. cerevisiae mlh1 rad18 strain growth inhibition, active compounds read high
Outline: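 Growth inhibition of the yeast strain was measured after compound exposure and expressed relative to vehicle-treated controls. The strain carries defined defects in DNA damage repair.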

[7] = at 5.0 µM (retest, dose inferred, filed as 0.5)
[8] = at 50.0 µM (retest, dose inferred, filed as 5.0)

For `CSc1ccc2c(c1)c(CCN)c(C)n2Cc1ccccc1Cl`, the growth inhibition [1, 7] was 3%, the growth inhibition [1, 8] was 100% (active) and the growth inhibition ([1]; at 50.0 µM) was 99.5% (active). The growth inhibition [2, 7] was 0%, the growth inhibition [2, 8] was 100% (active) and the growth inhibition ([2]; at 50.0 µM) was 99.5% (active). The growth inhibition [3, 7] was 12%, the growth inhibition [3, 8] was 99% (active) and the growth inhibition ([3]; at 50.0 µM) was 99.3% (active). The growth inhibition [4, 7] was -31%, the growth inhibition [4, 8] was 98% (active) and the growth inhibition ([4]; at 50.0 µM) was 98.5% (active). The growth inhibition [5, 7] was -7%, the growth inhibition [5, 8] was 99% (active) and the growth inhibition ([5]; at 50.0 µM) was 99.5% (active). For the same compound, the growth inhibition [6, 7] was 13%, the growth inhibition [6, 8] was 99% (active) and the growth inhibition ([6]; at 50.0 µM) was 99.4% (active).
With `Cc1ccc(C(Cc2ccc(N3C(N)=NC(N)=NC3(C)C)cc2)C(=O)Nc2ccc(S(=O)(=O)F)cc2)cc1` (stereo not given) the growth inhibition [1, 7] was 7%, the growth inhibition [1, 8] was 99% (active) and the growth inhibition ([1]; at 50.0 µM) was 99.2% (active). The growth inhibition [2, 7] was 45%, the growth inhibition [2, 8] was 99% (active) and the growth inhibition ([2]; at 50.0 µM) was 99.6% (active). The growth inhibition [3, 7] was 1%, the growth inhibition [3, 8] was 99% (active) and the growth inhibition ([3]; at 50.0 µM) was 99.8% (active). For the same compound, the growth inhibition [4, 7] was 7%, the growth inhibition [4, 8] was 99% (active) and the growth inhibition ([4]; at 50.0 µM) was 98.8% (active). For the same compound, the growth inhibition [5, 7] was -1%, the growth inhibition [5, 8] was 99% (active) and the growth inhibition ([5]; at 50.0 µM) was 98.8% (active). For the same compound, the growth inhibition [6, 7] was 4%, the growth inhibition [6, 8] was 99% (active) and the growth inhibition ([6]; at 50.0 µM) was 99.5% (active).
With `O=C(COc1ccc(Cl)c(Cl)c1)N(Cc1ccccc1)Cc1ccc[n+](Cc2ccc(S(=O)(=O)F)cc2)c1` the growth inhibition [1, 7] was 4%, the growth inhibition [1, 8] was 99% (active) and the growth inhibition ([1]; at 50.0 µM) was 43.5%. For the same compound, the growth inhibition [2, 7] was -59%, the growth inhibition [2, 8] was 100% (active) and the growth inhibition ([2]; at 50.0 µM) was 51.9%. The growth inhibition [3, 7] was 1%, the growth inhibition [3, 8] was 100% (active) and the growth inhibition ([3]; at 50.0 µM) was 53.6%. The growth inhibition [4, 7] was 5%, the growth inhibition [4, 8] was 98% (active) and the growth inhibition ([4]; at 50.0 µM) was 56.9%. For the same compound, the growth inhibition [5, 7] was 3%, the growth inhibition [5, 8] was 99% (active) and the growth inhibition ([5]; at 50.0 µM) was 52.5%. For the same compound, the growth inhibition [6, 7] was 4%, the growth inhibition [6, 8] was 99% (active) and the growth inhibition ([6]; at 50.0 µM) was 59.4%.
For `CC(=O)NC1C(S[As](C)C)OC(COC(C)=O)C(OC(C)=O)C1OC(C)=O` (stereo not given), the growth inhibition [1, 7] was 59%, the growth inhibition [1, 8] was 98% (active) and the growth inhibition ([1]; at 50.0 µM) was 91% (active). For the same compound, the growth inhibition [2, 7] was 18%, the growth inhibition [2, 8] was 95% (active) and the growth inhibition ([2]; at 50.0 µM) was 92.4% (active). For the same compound, the growth inhibition [3, 7] was 21%, the growth inhibition [3, 8] was 54% and the growth inhibition ([3]; at 50.0 µM) was 88.5% (active). For the same compound, the growth inhibition [4, 7] was 12%, the growth inhibition [4, 8] was 73% (active) and the growth inhibition ([4]; at 50.0 µM) was 88.7% (active). The growth inhibition [5, 7] was 55%, the growth inhibition [5, 8] was 98% (active) and the growth inhibition ([5]; at 50.0 µM) was 86.1% (active). For the same compound, the growth inhibition [6, 7] was 44%, the growth inhibition [6, 8] was 98% (active) and the growth inhibition ([6]; at 50.0 µM) was 89.5% (active).
In the case of `NC(=O)CNCc1ccc([As]=O)cc1` (stereo not given), the growth inhibition [1, 7] is reported as 2%, the growth inhibition [1, 8] is reported as 1% and the growth inhibition ([1]; at 50.0 µM) is reported as 72.8% (active). For the same compound, the growth inhibition [2, 7] was 3%, the growth inhibition [2, 8] was -2% and the growth inhibition ([2]; at 50.0 µM) was 50.1%. For the same compound, the growth inhibition [3, 7] was 0%, the growth inhibition [3, 8] was -2% and the growth inhibition ([3]; at 50.0 µM) was 71.1% (active). For the same compound, the growth inhibition [4, 7] was 1%, the growth inhibition [4, 8] was 3% and the growth inhibition ([4]; at 50.0 µM) was 10.4%. For the same compound, the growth inhibition [5, 7] was 3%, the growth inhibition [5, 8] was 8% and the growth inhibition ([5]; at 50.0 µM) was 74.2% (active). The growth inhibition [6, 7] was 12%, the growth inhibition [6, 8] was -6% and the growth inhibition ([6]; at 50.0 µM) was 69.5%.
